Pf growth 48h: inhibits P. falciparum growth in the first generation, 48 h; P. falciparum luciferase growth in erythrocytes, 48 h; Potency, µM (series often up to 28.7 µM), for inactives: top-dose activity change, negative = inhibition, most hits filed as inhibitors; actives 5.9% (n = 310,000); also: potency is read from the fitted curve at half-maximal effect
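Read-out is firefly luciferase luminescence from an integrated reporter in P. falciparum, so falling signal marks reduced parasite growth. Infected erythrocytes were at 2% hematocrit and 0.1% parasitemia (final) in Albumax-supplemented RPMI 1640.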
Sm TGR block: blocks Schistosoma mansoni thioredoxin glutathione reductase; Q962Y6; purified TGR, DTNB reduction, TNB absorbance 405 nm; Potency, µM (highest dose often 114 µM), for inactives: top-dose activity change, negative = inhibition, usual class: inhibitors; actives 3% (n = 360,000); also: potency is read from the fitted curve at half-maximal effect; nearly all actives have a fitted effect of over 60% in size
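Kinetic colorimetric format: TGR-catalysed, NADPH-driven DTNB reduction monitored via TNB absorbance. Enzyme dispensed at 20 nM; compound exposure 15 min at room temperature before reaction start.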
Giardia FBPA inh-1: Giardia lamblia aldolase inhibition; A8B2U2; purified Giardia FBPA; Potency, µM (titrated, usually from 59.6 µM), without a hit: at the top dose activity, negative = inhibition, most hits filed as inhibitors; actives 0.71% (n = 290,000); also: potency is read from the fitted curve at half-maximal effect; nearly all actives have a fitted effect of over 55% in size
Target sequence (A8B2U2 whole entry, looked up): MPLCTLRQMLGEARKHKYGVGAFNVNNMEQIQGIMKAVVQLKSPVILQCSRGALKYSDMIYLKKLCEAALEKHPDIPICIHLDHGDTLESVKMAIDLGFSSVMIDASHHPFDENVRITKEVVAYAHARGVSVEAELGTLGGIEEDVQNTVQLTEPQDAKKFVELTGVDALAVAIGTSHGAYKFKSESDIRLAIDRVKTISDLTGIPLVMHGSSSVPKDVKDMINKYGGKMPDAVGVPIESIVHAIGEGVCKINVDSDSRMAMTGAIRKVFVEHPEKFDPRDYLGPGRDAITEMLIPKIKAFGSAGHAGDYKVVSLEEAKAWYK
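40 nM FBPA preincubated 10 min at RT with compound (up to 57.5 uM final), then substrate plus GAPDH/TPI/NAD/arsenate coupling and diaphorase/resazurin added. Fluorescence read after 20 min at RT, 525/598 nm.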
Pf growth 96h: P. falciparum growth inhibition at 96 hour, primary screen for plastid delayed-death inhibitors; P. falciparum luciferase reporter growth, 96 h; Potency, µM (series often up to 28.7 µM), without a hit: at the highest dose activity change, negative = inhibition, actives largely listed as inhibitors; actives 6.9% (n = 320,000); also: potency is read from the fitted curve at half-maximal effect
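96 h incubation, 37 C, 5% CO2, of luciferase-reporter P. falciparum-infected RBCs (2% hematocrit, 0.05% parasitemia final) with test compounds; endpoint luminescence.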
HCMV antiviral: blocks human cytomegalovirus replication; activity change, negative = inhibition, % at 57.5 µM; AID 1259415; actives 4.5% (n = 410,000); HFF cells, HCMV-luciferase reporter, 72 h; stronger effect = lower value; in the data active = activity change below about -60%; inconclusive = no clear call, values can overlap the other calls; inactive = above about -39%
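Screen run at 2 compound doses on HFFs infected with reporter HCMV, MOI 1 PFU/cell. Luciferase activity from cell lysates at 72 h post infection gave inhibition relative to buffer-only and Salinomycin wells.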
Giardia growth: Giardia lamblia growth inhibition; actives 5% (n = 1,500); Potency, µM (doses to about 57.5 µM), for inactives: at the top dose activity change, negative = inhibition, usual class: inhibitors; Giardia lamblia trophozoite growth inhibition; AID 2785; shares compounds with Giardia FBPA inh-1;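 also: potency is read from the fitted curve at half-maximal effect; trophozoites exposed to compound for 48 h at 37 °C; nearly all actives have a fitted effect of over 70% in size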
Mammalian tox: toxic to mammalian cells in Giardia aldolase counter-screen; Potency, µM (doses to about 57.5 µM), for the others: at the top dose viability change, negative = toxicity, actives largely listed as inhibitors; mammalian cell viability counter-screen, qHTS; actives 4% (n = 1,500); shares compounds with Giardia FBPA inh-1;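 also: Chinese hamster ovary cells used as mammalian cytotoxicity surrogate; viability measured as cellular ATP by luminescence; potency is read from the fitted curve at half-maximal effect; compound exposure lasted 48 h before reading; nearly all actives have a fitted effect of over 60% in size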
Giardia FBPA inh-2: confirmation of Giardia fructose-bisphosphate aldolase inhibitors; shares compounds with Giardia FBPA inh-1; purified Giardia aldolase enzyme activity, qHTS; Potency, µM (top dose mostly 57.5 µM), inactives show top-dose activity change, negative = inhibition, usual class: inhibitors; actives 5% (n = 1,500); AID 2787; also: potency is read from the fitted curve at half-maximal effect; nearly all actives have a fitted effect of over 45% in size
Rabbit aldolase: blocks rabbit muscle aldolase in Giardia aldolase selectivity test; Rabbit muscle FBPA enzyme inhibition, selectivity counter-screen; AID 2794; actives 4% (n = 1,500); Potency, µM (titrated, usually from 57.5 µM), without a hit: at the top dose activity, negative = inhibition, hits mostly inhibitors; shares compounds with Giardia FBPA inh-1; also: potency is read from the fitted curve at half-maximal effect; nearly all actives have a fitted effect of over 60% in size
GAPDH coupling: GAPDH inhibition flagged for Giardia aldolase hits. shares compounds with Giardia FBPA inh-1. GAPDH coupling enzyme counterscreen, biochemical, qHTS. Potency, µM (doses to about 57.5 µM), for the others: at the top dose activity change, negative = inhibition, most hits filed as inhibitors. actives 6% (n = 1,500). AID 2795; also: potency is read from the fitted curve at half-maximal effect; nearly all actives have a fitted effect of over 55% in size
Starred values were filed as active, the others as inactive. Shown are actives, neighbours in structure and some others; about 14% of the full set was active somewhere. Unless noted, calls follow the shape of the dose curve; as a rule, active = well fitted curve in the direction sought with a large enough effect; inconclusive = small, poorly fitted or top-dose-only effect, or another doubt; inactive = no such curve, though single readings can be large; an effect the other way counts as inactive or inconclusive. % is scaled to controls: 0 for no effect and ±100 for the full control effect.

What do the screens show for `CCOc1cc(C=O)cc(N=Nc2cccc([N+](=O)[O-])c2)c1O`?
Pf growth 48h: 5.8%; Sm TGR block: inconclusive; Giardia FBPA inh-1: 12.6µM*; Pf growth 96h: inconclusive; HCMV antiviral: 34.0; Giardia growth: inconclusive; Mammalian tox: 1.2%; Giardia FBPA inh-2: -19.2%; Rabbit aldolase: -11.3%; GAPDH coupling: -0.7%

How did CCOC(=O)C1CSCCS(=O)(=O)N1Cc1ccc(F)cc1 (centres undefined) do in these assays?
HCMV antiviral: 18.9

How did Cn1cc[n+](C)c1P(=S)(c1ccccc1)c1ccccc1 do in these assays?
Pf growth 48h: inconclusive; Sm TGR block: -0.5%; Giardia FBPA inh-1: 3.1%; Pf growth 96h: inconclusive; HCMV antiviral: -9.7

What do the screens show for `COc1ccc(C(=O)Nc2nc3nc(C)c(Cl)c(=O)n3[nH]2)cc1`?
Sm TGR block: 9.3%; HCMV antiviral: -25.1

What do the screens show for `COc1ccc2c(C)c(Cl)c(=O)oc2c1`?
Pf growth 48h: 0.0%; Sm TGR block: 0.0%; Giardia FBPA inh-1: -4.7%; Pf growth 96h: -11.6%; HCMV antiviral: 4.7

Results for CCOC(=O)c1c(-c2ccccc2)csc1NC(=O)C(C)NCCCN1CCOCC1 (centres undefined) ?
Pf growth 48h: inconclusive; Sm TGR block: -14.7%; Giardia FBPA inh-1: 17.7µM*; Pf growth 96h: inconclusive; HCMV antiviral: -35.2; Giardia growth: 4.47µM*; Mammalian tox: -2.2%; Giardia FBPA inh-2: -5.7%; Rabbit aldolase: -4.4%; GAPDH coupling: -3.2%

Results for COC(=O)C1=C(C)NC(=S)N(C(C)=O)C1c1ccc(OC)c(OC)c1 (centres undefined) ?
Pf growth 48h: -13.4%; Sm TGR block: -0.1%; Giardia FBPA inh-1: 5.3%; Pf growth 96h: inconclusive; HCMV antiviral: -10.8

How did CCOC(=O)C(C)On1c(-n2nc(C)cc2C)nc2ccccc2c1=O (centres undefined) do in these assays?
Pf growth 48h: -21.8%; Sm TGR block: -16.7%; Giardia FBPA inh-1: -0.7%; Pf growth 96h: inconclusive; HCMV antiviral: -17.9

Results for CN(C)c1ccc(N/C=C/C(=O)C(C)(C)C)cc1 ?
Pf growth 48h: 2.33µM*; Sm TGR block: -24.8%; Giardia FBPA inh-1: 14.1µM*; HCMV antiviral: 26.6; Giardia growth: inconclusive; Mammalian tox: -17.4%; Giardia FBPA inh-2: -48.6%; Rabbit aldolase: inconclusive; GAPDH coupling: -21.2%

How did Cc1cccc2c(N)c3c(nc12)N(C)CC3 do in these assays?
Pf growth 48h: 5.5%; Sm TGR block: -4.3%; Giardia FBPA inh-1: 15.8µM*; Pf growth 96h: -9.1%; HCMV antiviral: inconclusive; Giardia growth: inconclusive; Mammalian tox: 11.7%; Giardia FBPA inh-2: -1.2%; Rabbit aldolase: -5.9%; GAPDH coupling: 7.6%

Results for Cc1nnc(N/N=C/c2ccc(-c3ccc(Br)cc3)o2)n1N ?
Pf growth 48h: inconclusive; Sm TGR block: 4.5%; Giardia FBPA inh-1: 15.8µM*; Pf growth 96h: 3.7µM*; HCMV antiviral: -16.8; Giardia growth: -2.7%; Mammalian tox: 4.5%; Giardia FBPA inh-2: inconclusive; Rabbit aldolase: inconclusive; GAPDH coupling: -20.7%

Source: PubChem BioAssay
